Assay [1] in a line: NCI Yeast Anticancer Drug Screen. Data for the rad50 strain (AID 155).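 Note: 0% = growth of vehicle-only cultures of the same strain.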 The following applies: S. cerevisiae rad50 strain growth inhibition, active compounds read high. In a few lines:
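Genetically altered yeast (DNA repair pathway); compound treatment; growth inhibition vs vehicle ctrl.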

Assay [2] can be described thus: NCI Yeast Anticancer Drug Screen. Data for the mec2-1 strain (AID 157). To be noted: S. cerevisiae mec2-1 strain, active compounds read high. A digest of the protocol: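 Strain: mec2-1 (DNA repair/cell cycle alteration). Compound exposure, then growth measured; inhibition expressed relative to vehicle.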
Assay [3] in a line: NCI Yeast Anticancer Drug Screen. Data for the sgs1 mgt1 strain (AID 161).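 Note: 0% = growth of cultures given vehicle only.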 The following applies: S. cerevisiae sgs1 mgt1 strain, active compounds read high. In a few lines:
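Inhibition of yeast growth, normalised to vehicle-treated controls, is reported for a strain bearing genetic alterations in DNA damage repair.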

Assay [4] is described as follows: NCI Yeast Anticancer Drug Screen. Data for the cln2 rad14 strain (AID 165).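 Note: 0% = growth equal to vehicle treated cultures.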 The following applies: S. cerevisiae cln2 rad14 strain, active compounds read high. A digest of the protocol: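 Compounds are applied to the cln2 rad14 yeast strain, and growth is then compared with that of vehicle-treated cultures to give inhibition.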
Assay [5] in a line: NCI Yeast Anticancer Drug Screen. Data for the bub3 strain (AID 167). To be noted: S. cerevisiae bub3 mutant strain, active compounds read high. A digest of the protocol: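 Yeast carrying a defined mutation is treated with each compound, and growth is compared with that of vehicle-exposed cells to give inhibition.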
Assay [6] in a line: NCI Yeast Anticancer Drug Screen. Data for the mlh1 rad18 strain (AID 175). To be noted: S. cerevisiae mlh1 rad18 strain growth inhibition, active compounds read high. A digest of the protocol: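 Read-out is yeast growth inhibition, calculated against vehicle-only controls. The compound was applied to a strain engineered with DNA damage repair alterations.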
The mark [7] stands for this setting: at 5.0 µM (retest, dose inferred, filed as 0.5).
Setting [8] is: at 50.0 µM (retest, dose inferred, filed as 5.0).

This is part of a sample that, as a whole, favours compounds with a hit. Of some 79,000 tested, about 15% had one in any assay. Values without a mark were called inactive. Active and inactive are the calls of the source. Cut-off read from the data, not from the text of the source: active = growth inhibition above about 70%; inactive = the rest.

Turning to `c1ccc2c(CCc3ccncc3)cccc2c1`, the growth inhibition in assay [1] (setting [7]) is 4%; in assay [1] (setting [8]) it was 74% (active); in assay [1] (at 50.0 µM) it was 95.4% (active); in assay [2] (setting [7]), 2%; in assay [2] (setting [8]), 60%; in assay [2] (at 50.0 µM), 95.5% (active). For the same compound, the growth inhibition in assay [3] (setting [7]) was 1%; in assay [3] (setting [8]), 60%; in assay [3] (at 50.0 µM) it was 96% (active); in assay [4] (setting [7]), 3%; in assay [4] (setting [8]), 53%; in assay [4] (at 50.0 µM), 88.5% (active). For the same compound, the growth inhibition in assay [5] (setting [7]) is 10%; in assay [5] (setting [8]) it was 81% (active); in assay [5] (at 50.0 µM) it was 94.1% (active); in assay [6] (setting [7]) it was 0%; in assay [6] (setting [8]), 71% (active); in assay [6] (at 50.0 µM), 92.5% (active).

In the case of `CCN(CC)P(=S)(c1ccccc1CCP(=S)(c1ccccc1)c1ccccc1)N(CC)CC`, the growth inhibition is -6% in assay [1] (setting [7]); 34% in assay [1] (setting [8]); 91.2% (active) in assay [1] (at 50.0 µM); -3% in assay [2] (setting [7]); 21% in assay [2] (setting [8]); 98.6% (active) in assay [2] (at 50.0 µM). Moreover, the growth inhibition was -6% in assay [3] (setting [7]); 62% in assay [3] (setting [8]); 97.6% (active) in assay [3] (at 50.0 µM); -1% in assay [4] (setting [7]); 11% in assay [4] (setting [8]); 96.8% (active) in assay [4] (at 50.0 µM). The growth inhibition was -2% in assay [5] (setting [7]); 41% in assay [5] (setting [8]); 59.6% in assay [5] (at 50.0 µM); -4% in assay [6] (setting [7]); 32% in assay [6] (setting [8]); 97.1% (active) in assay [6] (at 50.0 µM).

As to `O=C(N/C(=C\c1ccc([N+](=O)[O-])cc1)c1nc2ccccc2s1)c1ccccc1`, the growth inhibition in assay [1] (setting [7]) was 3%; in assay [1] (setting [8]), 73% (active); in assay [1] (at 50.0 µM), 24.8%; in assay [2] (setting [7]), 1%; in assay [2] (setting [8]), 69%; in assay [2] (at 50.0 µM) it was 76.2% (active). Besides, the growth inhibition in assay [3] (setting [7]) was -1%; in assay [3] (setting [8]), 72% (active); in assay [3] (at 50.0 µM), 54.4%; in assay [4] (setting [7]), -2%; in assay [4] (setting [8]), 25%; in assay [4] (at 50.0 µM), 20%. Also, the growth inhibition in assay [5] (setting [7]) was 4%; in assay [5] (setting [8]), 83% (active); in assay [5] (at 50.0 µM) it was 80.3% (active); in assay [6] (setting [7]) it was 2%; in assay [6] (setting [8]), 55%; in assay [6] (at 50.0 µM), 72.5% (active).

`O=C(Nc1ccccc1Cl)c1ccc(Cl)c(Cl)c1`: the growth inhibition is 4% in assay [1] (setting [7]); 0% in assay [1] (setting [8]); -0.85% in assay [1] (at 50.0 µM); 4% in assay [2] (setting [7]); 2% in assay [2] (setting [8]); 1% in assay [2] (at 50.0 µM). The growth inhibition in assay [3] (setting [7]) was 1%; in assay [3] (setting [8]), 1%; in assay [3] (at 50.0 µM), 10.2%; in assay [4] (setting [7]), 2%; in assay [4] (setting [8]), -2%; in assay [4] (at 50.0 µM) it was 29.6%. Further, the growth inhibition in assay [5] (setting [7]) is 1%; in assay [5] (setting [8]), -3%; in assay [5] (at 50.0 µM), 2.2%; in assay [6] (setting [7]) it was -1%; in assay [6] (setting [8]), 1%; in assay [6] (at 50.0 µM), -18.2%.

Regarding `CSC(SC)C(SC)SC`, the growth inhibition in assay [1] (setting [7]) is 1%; in assay [1] (setting [8]), 98% (active); in assay [1] (at 50.0 µM) it was 1.65%; in assay [2] (setting [7]), 1%; in assay [2] (setting [8]) it was 99% (active); in assay [2] (at 50.0 µM), -5.4%. In addition, the growth inhibition in assay [3] (setting [7]) was -4%; in assay [3] (setting [8]), 99% (active); in assay [3] (at 50.0 µM), 0.65%; in assay [4] (setting [7]), 6%; in assay [4] (setting [8]) it was 99% (active); in assay [4] (at 50.0 µM) it was 16.6%. For the same compound, the growth inhibition in assay [5] (setting [7]) was 0%; in assay [5] (setting [8]) it was 99% (active); in assay [5] (at 50.0 µM) it was -2.35%; in assay [6] (setting [7]), -1%; in assay [6] (setting [8]), 99% (active); in assay [6] (at 50.0 µM), -1.15%.

As to `CCCCN(Cc1ccccc1)CC(O)c1cc2c(c3ccccc13)CCCC2` (stereo not given), the growth inhibition in assay [1] (setting [7]) was -2%; in assay [1] (setting [8]), 85% (active); in assay [1] (at 50.0 µM) it was 95.9% (active); in assay [2] (setting [7]) it was 9%; in assay [2] (setting [8]), 89% (active); in assay [2] (at 50.0 µM), 80% (active). Besides, the growth inhibition in assay [3] (setting [7]) was 0%; in assay [3] (setting [8]), 95% (active); in assay [3] (at 50.0 µM), 93.2% (active); in assay [4] (setting [7]) it was -7%; in assay [4] (setting [8]), 59%; in assay [4] (at 50.0 µM), 92.2% (active). The growth inhibition is -7% in assay [5] (setting [7]); 84% (active) in assay [5] (setting [8]); 76.1% (active) in assay [5] (at 50.0 µM); 18% in assay [6] (setting [7]); 92% (active) in assay [6] (setting [8]); 92.8% (active) in assay [6] (at 50.0 µM).

As to `CC1CCCCN(CCN(Cc2ccccc2)c2ccccc2)C1` (stereo not given), the growth inhibition in assay [1] (setting [7]) is -1%; in assay [1] (setting [8]) it was 32%; in assay [1] (at 50.0 µM) it was 58.1%; in assay [2] (setting [7]), 2%; in assay [2] (setting [8]), 29%; in assay [2] (at 50.0 µM) it was 45.9%. In addition, the growth inhibition is 10% in assay [3] (setting [7]); 75% (active) in assay [3] (setting [8]); 73.8% (active) in assay [3] (at 50.0 µM); 4% in assay [4] (setting [7]); 37% in assay [4] (setting [8]); 80.8% (active) in assay [4] (at 50.0 µM). Besides, the growth inhibition was 5% in assay [5] (setting [7]); 52% in assay [5] (setting [8]); 58% in assay [5] (at 50.0 µM); 8% in assay [6] (setting [7]); 42% in assay [6] (setting [8]); 54.1% in assay [6] (at 50.0 µM).

For `CCc1cc2nc3c(=O)[nH]c(=O)nc-3n(CCN(CCO)CCO)c2cc1CC`, the growth inhibition is 5% in assay [1] (setting [7]); 3% in assay [1] (setting [8]); 41% in assay [1] (at 50.0 µM); 10% in assay [2] (setting [7]); 27% in assay [2] (setting [8]); 30.6% in assay [2] (at 50.0 µM). The growth inhibition in assay [3] (setting [7]) was 2%; in assay [3] (setting [8]) it was 15%; in assay [3] (at 50.0 µM), 55%; in assay [4] (setting [7]), 2%; in assay [4] (setting [8]), -6%; in assay [4] (at 50.0 µM), 37%. The growth inhibition in assay [5] (setting [7]) was 2%; in assay [5] (setting [8]) it was -7%; in assay [5] (at 50.0 µM), 18.1%; in assay [6] (setting [7]) it was 2%; in assay [6] (setting [8]), 7%; in assay [6] (at 50.0 µM), 81.9% (active).

`CSc1nnc(CCC(=O)Nc2c(C)cccc2C(C)(C)C)o1`: the growth inhibition was -5% in assay [1] (setting [7]); 1% in assay [1] (setting [8]); -2.5% in assay [1] (at 50.0 µM); 1% in assay [2] (setting [7]); 4% in assay [2] (setting [8]); 27.8% in assay [2] (at 50.0 µM). Moreover, the growth inhibition in assay [3] (setting [7]) is -14%; in assay [3] (setting [8]), 25%; in assay [3] (at 50.0 µM), 10.9%; in assay [4] (setting [7]) it was 4%; in assay [4] (setting [8]), 7%; in assay [4] (at 50.0 µM), 49.6%. Also, the growth inhibition in assay [5] (setting [7]) is 7%; in assay [5] (setting [8]) it was 7%; in assay [5] (at 50.0 µM), 0.65%; in assay [6] (setting [7]), -9%; in assay [6] (setting [8]) it was -3%; in assay [6] (at 50.0 µM) it was 1.65%.

Regarding `CC(C)=CCC/C(C)=C/CCC1(C)C=Cc2c(c3ccccc3oc2=O)O1` (stereo not given), the growth inhibition in assay [1] (setting [7]) was 28%; in assay [1] (setting [8]) it was 3%; in assay [1] (at 50.0 µM) it was 20.1%; in assay [2] (setting [7]), 25%; in assay [2] (setting [8]), 15%; in assay [2] (at 50.0 µM), 15.2%. Besides, the growth inhibition in assay [3] (setting [7]) is 51%; in assay [3] (setting [8]), 36%; in assay [3] (at 50.0 µM), 57.6%; in assay [4] (setting [7]) it was 37%; in assay [4] (setting [8]) it was 25%; in assay [4] (at 50.0 µM) it was 52.3%. Further, the growth inhibition in assay [5] (setting [7]) is 53%; in assay [5] (setting [8]), 28%; in assay [5] (at 50.0 µM) it was 23.1%; in assay [6] (setting [7]) it was 25%; in assay [6] (setting [8]), 16%; in assay [6] (at 50.0 µM) it was 76.5% (active).

The values above are taken from PubChem BioAssay (NCI).
